A short description of assay [1]: qHTS assay to identify small molecule agonists of the TGF-beta/Smad signaling pathway (AID 1346859; active = well fitted activation curve with a large enough effect in the signal ratio in the repeat runs, not every such curve was filed as active; the % refers to the signal ratio; also: series mostly up to about 77 µM). The method, boiled down: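 HEK 293T cells stably carrying a beta-lactamase reporter driven by the Smad binding element were seeded overnight, exposed to DMSO-dissolved compounds for 5 hr at 37 C, 5% CO2, then loaded with FRET substrate for 2 hr at room temperature.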
Background: Quantitative high-throughput screening tests each substance at several concentrations.

Assay [2] has as its target Thyrotropin-releasing hormone receptor (Homo sapiens) (UniProt P34981). The assay is described as follows: qHTS assay to identify small molecule antagonists of the thyrotropin-releasing hormone receptor (TRHR) signaling pathway (AID 1346877; active = well fitted inhibition curve with a large enough effect in the repeat runs, not every such curve was filed as active; also: series mostly up to about 51 µM). Summed up: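 Antagonism is measured as suppression of the calcium response to 1 nM TRH in TRHR-HEK293 cells that have been dye-loaded for 2 h at 37 °C after overnight plating. Each compound is tested at 15 concentrations in triplicate.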

Assay [3] shares this target. Kind of assay: qHTS assay to identify small molecule agonists of the thyrotropin-releasing hormone receptor (TRHR) signaling pathway (AID 1346891; calls by dose curve; also: series mostly up to about 58 µM). The method, boiled down:
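TRHR-expressing HEK293 cells were plated 18 h at 37 °C/5% CO2, loaded with calcium dye 2 h at 37 °C, then given compound in DMSO; fluorescence was read kinetically for 3 min at 1 s intervals.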

The nature of assay [4]: Human pregnane X receptor (PXR) small molecule agonists, qHTS cell viability counter screen (AID 1346977). Also: nearly all actives have a fitted effect of over 50% in size. The method, boiled down: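 PXR-Luc HepG2 cells in medium with 5% charcoal-stripped FBS were pre-incubated 5hr, then exposed to compounds for 24hr at 37C. Viability was read in the same wells by CellTiter-Fluor fluorescence, reagent added after 23hr with a 1hr incubation.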

Assay [5] can be described thus: Caspase-3/7 induction in HepG2 cells by small molecules, qHTS assay (AID 1346978). Also: nearly all actives have a fitted effect of over 15% in size. Summed up:
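Wild-type HepG2 cells (2,000/well) were settled 5 h at 37 C, 5% CO2, then exposed to compounds in DMSO for 17 h. Caspase-3/7 activity was read by luminescence 30 min after adding Caspase-Glo 3/7 reagent at room temperature.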

A short description of assay [6]: Caspase-3/7 induction in CHO-K1 cells by small molecules, qHTS cell viability counter screen (AID 1346979). Also: nearly all actives have a fitted effect of over 35% in size. Summed up: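 Wild-type CHO-K1 cells were seeded at 1,500 per well, rested 5hr at 37 C, then exposed to compounds in DMSO. After 16hr, CellTiter-Fluor reagent was added and fluorescence read 1hr later as the viability measure.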
The nature of assay [7]: Caspase-3/7 induction in CHO-K1 cells by small molecules, qHTS assay (AID 1346980). Also: nearly all actives have a fitted effect of over 15% in size. The method, boiled down: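 Wild-type cells were seeded at 1,500 per well and settled 5 hr at 37 C, 5% CO2, then exposed to DMSO-dissolved compounds for 17 hr. Caspase-Glo 3/7 reagent was added, and luminescence was read after 30min at room temperature.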
Assay [8] can be described thus: Caspase-3/7 induction in HepG2 cells by small molecules, qHTS cell viability counter screen (AID 1346981). Also: series mostly up to about 92 µM; nearly all actives have a fitted effect of over 30% in size. The method, boiled down: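 Cell viability is measured as a cytotoxicity counter screen alongside the Caspase-Glo 3/7 readout in identical wells. Wild-type HepG2 cells are treated with test compounds for 16 hr at 37 C before CellTiter-Fluor addition and a 1-hr incubation.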

Assay [9] deals with Nuclear receptor subfamily 1 group I member 2 (Homo sapiens) (UniProt O75469). Kind of assay: Human pregnane X receptor (PXR) small molecule agonists, qHTS assay (AID 1346982). Also: nearly all actives have a fitted effect of over 35% in size. Summed up:
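Cells: HepG2 stably carrying PXR-Luc. Medium held 5% charcoal-stripped FBS. Compounds in DMSO added after 5 hr plating, incubated 24 hr, then luminescence quantified with ONE-Glo.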

For assay [10], the target named is Cytochrome P450 2D6 (Homo sapiens) (UniProt P10635). The assay is described as follows: Cytochrome P450 Family 2 Subfamily D Member 6 (CYP2D6) small molecule antagonists: luciferase reporter qHTS assay (AID 1671196). Also: nearly all actives have a fitted effect of over 50% in size. Also: potency is read from the fitted curve at half-maximal effect. The method, boiled down:
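Enzyme and proluciferin substrate were first combined with test chemical for 10 min at room temperature. Adding NADPH regeneration solution started a 1 h reaction, stopped with luciferin detection reagent and read by luminescence 20 min later.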
A general note: In a reporter assay the amount or activity of a reporter protein is the signal.

Assay [11] concerns the target Cytochrome P450 2C19 (Homo sapiens) (UniProt P33261). The assay is described as follows: Cytochrome P450 Family 2 Subfamily C Member 19 (CYP2C19) small molecule antagonists: luciferase reporter qHTS assay (AID 1671197). Also: nearly all actives have a fitted effect of over 65% in size. Also: potency is read from the fitted curve at half-maximal effect. Summed up:
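P450-Glo CYP2C19 system: enzyme-substrate mix with compound 10 min at room temperature, then NADPH regeneration solution, 1 h at 37C. Proluciferin-to-luciferin conversion detected by luminescence after 20 min with detection reagent; ketoconazole as positive control.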

In assay [12] the target is Cytochrome P450 2C9 (Homo sapiens) (UniProt P11712). Kind of assay: Cytochrome P450 Family 2 Subfamily C Member 9 (CYP2C9) small molecule antagonists: luciferase reporter qHTS assay (AID 1671198). Also: nearly all actives have a fitted effect of over 50% in size. Also: potency is read from the fitted curve at half-maximal effect. Summed up:
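CYP2C9 activity was measured with a P450-Glo proluciferin substrate. Enzyme–substrate mix was held with compound for 10 min at room temperature, then NADPH regeneration solution was added for 1 h at 37C. Luciferin product was read as luminescence.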

Assay [13] has as its target Cytochrome P450 1A2 (Homo sapiens) (UniProt P05177). The assay is described as follows: Cytochrome P450 Family 1 Subfamily A Member 2 (CYP1A2) small molecule antagonists: luciferase reporter qHTS assay (AID 1671199). Also: series mostly up to about 120 µM; nearly all actives have a fitted effect of over 50% in size. Summed up: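 Compounds were incubated with CYP1A2 and a luminogenic proluciferin substrate for 10 min at room temperature before the reaction was started with NADPH regeneration solution. After 1 h, detection reagent was added and light output, proportional to CYP activity, was recorded.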

Assay [14] deals with Voltage-gated inwardly rectifying potassium channel KCNH2 (Homo sapiens) (UniProt Q12809). Kind of assay: Human Ether-a-go-go-Related Gene (hERG) channel small molecule antagonists: fluorescence cell-based qHTS assay (AID 1671200). The method, boiled down: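 U2OS cells expressing the channel were plated at 1000 cells/well, incubated overnight at 37 C, then loaded with FluxOR II thallium-sensitive dye for 1 h at room temperature in the dark, with a further 10 min at room temperature before stimulation.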
Chain of Voltage-gated inwardly rectifying potassium channel KCNH2 (Homo sapiens) (Q12809 whole entry, looked up): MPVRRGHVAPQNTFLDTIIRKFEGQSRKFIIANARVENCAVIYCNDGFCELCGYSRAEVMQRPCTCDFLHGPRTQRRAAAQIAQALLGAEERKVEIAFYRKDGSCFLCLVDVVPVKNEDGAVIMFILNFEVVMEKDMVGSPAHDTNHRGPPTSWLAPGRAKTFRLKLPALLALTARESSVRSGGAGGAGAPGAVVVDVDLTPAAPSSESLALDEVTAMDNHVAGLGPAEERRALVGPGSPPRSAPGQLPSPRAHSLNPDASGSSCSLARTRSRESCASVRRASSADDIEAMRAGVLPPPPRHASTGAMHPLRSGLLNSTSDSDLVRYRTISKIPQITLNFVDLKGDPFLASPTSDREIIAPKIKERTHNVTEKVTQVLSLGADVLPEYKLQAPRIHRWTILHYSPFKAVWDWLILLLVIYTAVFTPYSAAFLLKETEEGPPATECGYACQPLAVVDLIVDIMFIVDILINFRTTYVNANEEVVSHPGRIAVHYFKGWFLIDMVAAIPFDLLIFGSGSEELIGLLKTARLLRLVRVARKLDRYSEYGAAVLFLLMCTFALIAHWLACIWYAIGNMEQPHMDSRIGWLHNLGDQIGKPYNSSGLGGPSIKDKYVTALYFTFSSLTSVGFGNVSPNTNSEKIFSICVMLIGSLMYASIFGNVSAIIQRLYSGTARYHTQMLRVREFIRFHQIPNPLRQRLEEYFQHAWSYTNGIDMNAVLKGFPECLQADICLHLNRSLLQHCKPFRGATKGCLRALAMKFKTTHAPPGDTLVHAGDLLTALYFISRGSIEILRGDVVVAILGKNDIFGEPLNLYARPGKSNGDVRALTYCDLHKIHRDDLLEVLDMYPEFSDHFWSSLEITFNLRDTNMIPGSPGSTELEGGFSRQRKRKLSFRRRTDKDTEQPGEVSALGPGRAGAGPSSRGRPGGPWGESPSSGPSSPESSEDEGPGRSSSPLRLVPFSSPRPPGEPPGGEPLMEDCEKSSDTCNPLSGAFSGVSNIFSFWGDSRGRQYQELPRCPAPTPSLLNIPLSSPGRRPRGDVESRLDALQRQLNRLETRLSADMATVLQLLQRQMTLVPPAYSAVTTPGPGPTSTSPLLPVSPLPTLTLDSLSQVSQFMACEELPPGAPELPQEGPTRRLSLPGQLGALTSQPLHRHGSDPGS
Background: The hERG channel carries a current that helps repolarise heart muscle cells.

Assay [15] concerns the target Cytochrome P450 3A4 (Homo sapiens) (UniProt P08684). Kind of assay: Cytochrome P450 Family 3 Subfamily A Member 4 (CYP3A4) small molecule antagonists: luciferase reporter qHTS assay (AID 1671201). Also: nearly all actives have a fitted effect of over 50% in size. Also: potency is read from the fitted curve at half-maximal effect. The method, boiled down: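 P450-Glo CYP3A4 system with proluciferin substrate; compounds preincubated 10 min RT with enzyme-substrate mix, then NADPH regeneration added for 1 h RT. Detection reagent 20 min, luminescence read as relative luminescence units.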

The target of assay [16] is Nuclear receptor subfamily 1 group I member 2 (Rattus norvegicus) (UniProt Q9R1A7). The assay is described as follows: Rat pregnane X receptor (rPXR) activation by small molecules, qHTS assay (AID 1346983). Also: nearly all actives have a fitted effect of over 20% in size. To be noted: rPXR luciferase reporter cells, One-Glo luminescence, 24 h; max activation: hits give high values. Summed up:
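Cell-based rPXR luciferase reporter assay, 2,000 cells per well, rested 5hr at 37 C before compound addition in DMSO, then 24 hr at 37 C. One-Glo reagent was added and luminescence read after 30 min at room temperature.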

In assay [17] the target is Nuclear receptor subfamily 1 group I member 2 (Homo sapiens) (UniProt O75469). The assay is described as follows: CYP3A4 induction through human pregnane X receptor (PXR) by small molecules, qHTS assay (AID 1346984). Also: nearly all actives have a fitted effect of over 40% in size. Summed up:
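Quantitative HTS in DPX-2 cells, i.e. HepG2 transfected with PXR response element and CYP3A4-promoter luciferase. Compounds in DMSO incubated 24hr at 37C; then P450-Glo CYP3A4 substrate, 3uM final, 3hr; One-Glo luminescence.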

Assay [18] shares this target. The assay is described as follows: Human pregnane X receptor (PXR) activation by small molecules, qHTS assay (AID 1346985). Also: nearly all actives have a fitted effect of over 40% in size. Summed up: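 DPX-2 cells (HepG2 co-transfected with a PXR response element and a CYP3A4-promoter luciferase construct) were seeded at 2,000 per well, rested 5 hr at 37C, then exposed to DMSO-dissolved compounds for 24 hr. Activation was read as luciferase luminescence.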

Each structure is given as a SMILES string. Unmarked numbers belong to inactive results. Results filed as inconclusive are left out. Active and inactive are the calls of the source. Unless noted, calls follow the shape of the dose curve; as a rule, active = well fitted curve in the direction sought with a large enough effect in the repeat runs; inconclusive = weak or mixed curves; inactive = no such curve, though single readings can be large; an effect the other way counts as inactive or inconclusive.
% is scaled to controls: 0 for no effect and ±100 for the full control effect.

Chain of Nuclear receptor subfamily 1 group I member 2 (Homo sapiens) (O75469 whole entry, looked up): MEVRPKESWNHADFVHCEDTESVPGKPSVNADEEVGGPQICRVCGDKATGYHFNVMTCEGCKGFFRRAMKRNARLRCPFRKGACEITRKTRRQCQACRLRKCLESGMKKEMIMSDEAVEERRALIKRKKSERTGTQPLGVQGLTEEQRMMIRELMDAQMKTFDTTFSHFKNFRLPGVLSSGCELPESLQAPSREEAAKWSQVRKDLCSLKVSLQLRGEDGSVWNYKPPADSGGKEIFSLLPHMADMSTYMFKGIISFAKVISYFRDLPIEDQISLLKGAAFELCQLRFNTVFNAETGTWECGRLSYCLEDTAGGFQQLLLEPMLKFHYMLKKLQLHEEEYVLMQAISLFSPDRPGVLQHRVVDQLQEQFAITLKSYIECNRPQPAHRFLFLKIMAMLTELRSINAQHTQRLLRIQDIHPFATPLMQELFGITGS
Chain of Cytochrome P450 2C9 (Homo sapiens) (P11712 whole entry, looked up): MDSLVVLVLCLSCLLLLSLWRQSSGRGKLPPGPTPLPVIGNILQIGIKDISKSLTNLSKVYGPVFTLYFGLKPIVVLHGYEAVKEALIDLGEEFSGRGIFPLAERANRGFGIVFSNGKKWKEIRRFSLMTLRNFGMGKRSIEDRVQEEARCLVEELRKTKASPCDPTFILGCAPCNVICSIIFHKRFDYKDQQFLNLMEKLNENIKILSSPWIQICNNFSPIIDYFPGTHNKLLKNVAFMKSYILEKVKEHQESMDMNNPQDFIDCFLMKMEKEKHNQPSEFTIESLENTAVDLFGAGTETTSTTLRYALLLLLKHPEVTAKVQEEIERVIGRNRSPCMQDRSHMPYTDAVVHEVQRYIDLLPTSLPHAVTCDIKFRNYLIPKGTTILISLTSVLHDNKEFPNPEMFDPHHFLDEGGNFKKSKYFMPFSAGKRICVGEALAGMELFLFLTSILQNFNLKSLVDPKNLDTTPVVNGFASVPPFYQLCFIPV
Chain of Thyrotropin-releasing hormone receptor (Homo sapiens) (P34981 whole entry, looked up): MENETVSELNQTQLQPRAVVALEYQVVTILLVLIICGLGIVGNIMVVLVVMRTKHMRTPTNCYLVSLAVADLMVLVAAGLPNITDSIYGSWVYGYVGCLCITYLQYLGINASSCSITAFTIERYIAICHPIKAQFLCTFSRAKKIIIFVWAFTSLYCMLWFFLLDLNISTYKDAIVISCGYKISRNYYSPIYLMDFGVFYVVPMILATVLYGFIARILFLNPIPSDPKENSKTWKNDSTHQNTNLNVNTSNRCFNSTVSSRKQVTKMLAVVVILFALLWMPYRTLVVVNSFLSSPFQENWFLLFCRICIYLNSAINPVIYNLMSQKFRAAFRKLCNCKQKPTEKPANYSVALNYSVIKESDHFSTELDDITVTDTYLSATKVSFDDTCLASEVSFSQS
Chain of Cytochrome P450 1A2 (Homo sapiens) (P05177 whole entry, looked up): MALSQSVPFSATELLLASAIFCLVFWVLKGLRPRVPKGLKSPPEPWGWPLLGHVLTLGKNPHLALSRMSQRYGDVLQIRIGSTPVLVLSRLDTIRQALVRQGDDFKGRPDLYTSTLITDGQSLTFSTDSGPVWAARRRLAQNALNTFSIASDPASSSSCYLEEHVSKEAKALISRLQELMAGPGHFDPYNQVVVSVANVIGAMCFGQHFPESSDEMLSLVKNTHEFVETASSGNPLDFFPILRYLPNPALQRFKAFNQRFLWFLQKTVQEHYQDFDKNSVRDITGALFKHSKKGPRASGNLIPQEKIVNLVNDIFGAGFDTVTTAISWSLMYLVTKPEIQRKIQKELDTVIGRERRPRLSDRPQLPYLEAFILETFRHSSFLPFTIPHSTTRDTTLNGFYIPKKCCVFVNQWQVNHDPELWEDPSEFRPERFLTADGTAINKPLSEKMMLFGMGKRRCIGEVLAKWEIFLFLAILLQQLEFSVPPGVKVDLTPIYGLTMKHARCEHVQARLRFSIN
Chain of Cytochrome P450 2D6 (Homo sapiens) (P10635 whole entry, looked up): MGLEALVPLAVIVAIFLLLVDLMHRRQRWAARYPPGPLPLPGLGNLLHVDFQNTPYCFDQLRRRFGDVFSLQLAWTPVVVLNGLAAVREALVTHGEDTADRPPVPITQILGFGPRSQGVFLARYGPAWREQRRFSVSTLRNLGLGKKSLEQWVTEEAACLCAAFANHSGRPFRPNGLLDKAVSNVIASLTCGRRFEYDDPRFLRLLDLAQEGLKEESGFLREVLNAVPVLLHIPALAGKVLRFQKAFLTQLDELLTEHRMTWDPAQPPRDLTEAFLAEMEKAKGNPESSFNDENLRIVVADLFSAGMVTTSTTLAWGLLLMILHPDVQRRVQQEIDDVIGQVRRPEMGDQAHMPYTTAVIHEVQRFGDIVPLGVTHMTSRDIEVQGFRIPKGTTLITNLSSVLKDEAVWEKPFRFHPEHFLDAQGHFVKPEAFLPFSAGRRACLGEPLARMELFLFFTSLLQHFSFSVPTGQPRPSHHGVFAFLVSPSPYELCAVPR
Chain of Cytochrome P450 2C19 (Homo sapiens) (P33261 whole entry, looked up): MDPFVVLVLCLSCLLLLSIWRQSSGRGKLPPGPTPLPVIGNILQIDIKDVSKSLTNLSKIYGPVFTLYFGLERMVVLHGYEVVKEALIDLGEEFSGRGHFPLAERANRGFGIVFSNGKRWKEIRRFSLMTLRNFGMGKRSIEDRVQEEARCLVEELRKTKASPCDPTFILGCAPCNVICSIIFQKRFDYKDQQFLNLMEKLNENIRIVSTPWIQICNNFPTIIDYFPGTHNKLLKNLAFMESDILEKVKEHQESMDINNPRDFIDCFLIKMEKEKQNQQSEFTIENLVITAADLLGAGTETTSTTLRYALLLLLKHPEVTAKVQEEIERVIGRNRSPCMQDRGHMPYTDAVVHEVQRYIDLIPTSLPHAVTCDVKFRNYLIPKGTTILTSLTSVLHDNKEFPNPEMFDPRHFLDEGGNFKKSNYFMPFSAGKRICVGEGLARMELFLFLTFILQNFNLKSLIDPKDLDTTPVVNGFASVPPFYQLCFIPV
Chain of Cytochrome P450 3A4 (Homo sapiens) (P08684 whole entry, looked up): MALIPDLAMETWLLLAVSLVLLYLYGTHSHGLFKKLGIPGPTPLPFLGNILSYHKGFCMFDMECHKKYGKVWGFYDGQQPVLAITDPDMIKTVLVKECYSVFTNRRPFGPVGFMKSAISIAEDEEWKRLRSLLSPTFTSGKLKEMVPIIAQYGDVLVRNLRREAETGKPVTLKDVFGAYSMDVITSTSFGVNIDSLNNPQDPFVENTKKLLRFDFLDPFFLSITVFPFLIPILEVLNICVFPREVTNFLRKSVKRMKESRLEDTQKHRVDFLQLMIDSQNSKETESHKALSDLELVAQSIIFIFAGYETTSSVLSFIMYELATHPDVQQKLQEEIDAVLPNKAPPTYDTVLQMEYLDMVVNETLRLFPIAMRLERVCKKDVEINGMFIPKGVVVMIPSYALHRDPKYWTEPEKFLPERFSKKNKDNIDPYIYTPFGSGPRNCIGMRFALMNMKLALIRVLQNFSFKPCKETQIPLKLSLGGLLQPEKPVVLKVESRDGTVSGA
Chain of Nuclear receptor subfamily 1 group I member 2 (Rattus norvegicus) (Q9R1A7 whole entry, looked up): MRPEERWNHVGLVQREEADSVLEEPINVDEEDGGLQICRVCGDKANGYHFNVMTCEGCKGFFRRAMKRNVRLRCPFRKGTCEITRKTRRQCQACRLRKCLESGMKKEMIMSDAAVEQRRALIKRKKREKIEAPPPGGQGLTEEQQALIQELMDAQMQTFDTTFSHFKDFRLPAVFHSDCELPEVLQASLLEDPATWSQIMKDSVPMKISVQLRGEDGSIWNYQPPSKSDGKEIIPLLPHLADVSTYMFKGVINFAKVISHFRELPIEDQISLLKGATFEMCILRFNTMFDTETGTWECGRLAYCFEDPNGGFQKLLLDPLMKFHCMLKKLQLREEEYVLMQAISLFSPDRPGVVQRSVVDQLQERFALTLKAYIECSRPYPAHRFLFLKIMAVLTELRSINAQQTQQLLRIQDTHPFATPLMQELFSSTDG

As for `O=C[C@@H](O)[C@H](O)[C@H](O)CO`, the outcome in [1], in assay [2], in [4], in [5], in assay [7] and in assay [8] was inactive. Moreover, the Potency result in assay [3], in assay [6], in assay [9], in assay [10], in [11] and in assay [12] was “inactive” in each case. The Potency entry in assay [13], in assay [14] and in assay [15] was “inactive” each time.

As for `NCC1CCC(C(=O)Oc2ccc(CCC(=O)O)cc2)CC1` (stereo not drawn), the outcome in [1], in [2], in assay [4], in [5], in assay [7] and in assay [8] was inactive. For the same molecule, the molecule was classed as inactive in assay [17] and in assay [18]. In addition, the Potency result in [3], in assay [6], in [9], in [10], in assay [11] and in assay [12] was “inactive” in each case. Moreover, the Potency result in assay [13], in assay [14] and in assay [15] was “inactive” each time. In addition, in [16], the max activation is -5.61%.

For the molecule `Cc1cc(N)no1`, the call in assay [1], in [2], in assay [4], in assay [5], in assay [7] and in [8] was inactive. Moreover, the Potency result in [3], in assay [6], in [9], in assay [11], in assay [12] and in [14] was “inactive” in each case. The Potency result in [15] is “inactive”. Besides, the Potency in assay [10] was 65.6 µM (active).

Turning to `CC(=O)c1c(C)cc(C(C)(C)C)cc1C`, the result in assay [1], in assay [2], in [4], in [5], in assay [7] and in assay [8] was inactive. For the same molecule, the Potency result in assay [3], in assay [6], in assay [9], in [10], in [12] and in [14] was “inactive” each time. Further, the Potency entry in assay [15] is “inactive”. Further, the Potency in assay [11] is 71 µM (active).

Consider `COc1cc(S(N)(=O)=O)cc(C(=O)O)c1OC`, for which the outcome in assay [1], in assay [2], in [4], in assay [5], in [7] and in assay [8] was inactive. The Potency entry in [3], in assay [6], in assay [9], in assay [10], in assay [11] and in assay [12] was “inactive” each time. Further, the Potency result in assay [13] and in assay [14] was “inactive” each time.

As to `C=CCON/C(CCC)=C1\C(=O)CC(C)(C)C(C(=O)OC)=C1O`, the call in assay [1], in assay [2], in assay [4], in assay [5], in assay [7] and in assay [8] was inactive. In addition, the Potency result in assay [3], in assay [6], in assay [9], in assay [10] and in assay [14] was “inactive” each time. Besides, the results for the Potency in assay [11], in [12] and in assay [15] were 78.7 µM (active), 35.2 µM (active) and 35.2 µM (active), respectively.

Take `CCOC(=O)CC(C(C)=O)C(C)=O`: the result in assay [1], in [2], in assay [4], in [5], in assay [7] and in assay [8] was inactive. The Potency entry in [3], in assay [6], in assay [9], in assay [10], in assay [11] and in assay [12] was “inactive” in each case. The Potency entry in assay [13], in assay [14] and in assay [15] was “inactive” each time.

For `C=C(C)C(=O)OCCCC`, the result in [1], in assay [2], in assay [4], in assay [5], in assay [7] and in [8] was inactive. The Potency entry in assay [3], in assay [6], in assay [9], in assay [10], in assay [12] and in [13] was “inactive” throughout. For the same molecule, the Potency entry in assay [14] and in [15] was “inactive” throughout.

(Values after PubChem BioAssay (Tox21).)
